# Experimental data taken from the supplement of paper PMC6555819.
# How the values were obtained:
# Experiment in all cases: PBM binding z-score (relative to random genomic background probes); higher = stronger binding; sequences stand for … in GC…GCGATTGACAGCGTAGAATGAAGG
# [1] = tested on: FXR:RXRa (NR concentration 270 nM, RXRa partner concentration 90 nM)
# Procedure, shortened: (§1)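 Binding buffer was PBS pH 7.4 with 2% milk, 0.02% Triton X-100, 1 mM DTT, 0.2 mg/mL BSA and 0.4 mg/ml salmon testes DNA. In it, ligand-free nuclear receptor dimers were incubated 1 h on custom Agilent 4×180K protein-binding microarrays carrying double-stranded probes. Antibodies against each partner (one per run) detected binding, and z-scores were calculated against random background probes after regression normalization of scanned fluorescence.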
# [2] = tested on: LXRa:RXRa (NR concentration 270 nM, RXRa partner concentration 90 nM)
# Procedure, shortened: as §1
# [3] = tested on: LXRa homodimer (NR concentration 270 nM)
# Procedure, shortened: as §1
# [4] = tested on: LXRb:RXRa (NR concentration 270 nM, RXRa partner concentration 90 nM)
# Procedure, shortened: as §1
# [5] = tested on: LXRb homodimer (NR concentration 270 nM)
# Procedure, shortened: as §1
# [6] = tested on: PPARa:RXRa (NR concentration 270 nM, RXRa partner concentration 90 nM)
# Procedure, shortened: as §1
# [7] = tested on: PPARg:RXRa (NR concentration 180 nM, RXRa partner concentration 90 nM)
# Procedure, shortened: as §1
# [8] = tested on: PPARg:RXRa 270nM:90nM, anti-RXR (NR concentration 270 nM, RXRa partner concentration 90 nM)
# Procedure, shortened: as §1
# [9] = tested on: PPARg:RXRa 30nM:10nM, anti-RXR (NR concentration 30 nM, RXRa partner concentration 10 nM)
# Procedure, shortened: as §1
# [10] = tested on: PPARg:RXRa 90nM:30nM, anti-RXR (NR concentration 90 nM, RXRa partner concentration 30 nM)
# Procedure, shortened: as §1
Sequence,PBM binding z-score [1],PBM binding z-score [2],PBM binding z-score [3],PBM binding z-score [4],PBM binding z-score [5],PBM binding z-score [6],PBM binding z-score [7],PBM binding z-score [8],PBM binding z-score [9],PBM binding z-score [10]
CCGACTGGGGCAGAAAGGTTATCATACCATCCGG,0.492,0.483,0.0667,0.849,-0.748,2.05,1.7,2.27,0.694,2.13
TGAATGAGGTAAAAGATCAGGGAACGTGGCGTCG,0.359,-0.0204,-0.712,-0.13,-0.307,2.5,3.68,5.02,3.41,5.53
TCTCGGAAGACACGAAGGTCAGAGCTTTCCAGAG,0.883,0.652,-0.454,0.74,-0.988,1.79,0.356,1.57,2.55,1.71
CCGACAGGGGCAGAAAGGTTACCATACCATCCGG,0.56,0.716,-0.132,1.04,-0.954,1.95,1.47,1.96,0.381,1.32
CCTGCTAGGTGATGGTCAGCTAATCTACAGTATG,-0.61,-0.646,-0.557,-0.682,-0.584,-0.449,-0.12,-0.449,-0.178,-0.369
CCAAGCAGGCCAATCTGGGTCACTCAAGGCTTGA,0.754,1.79,-0.345,0.979,-1.19,3.45,2.46,2.55,0.227,1.63
CATACAGGATCAGCTAGGCCAGAGTAGGGACGGC,-0.21,-0.464,0.0266,-0.7,-0.0365,-0.466,0.558,-0.422,-0.274,-0.505
TATACAGAGTCAAAGGCCAGAGTACGAATGTCGA,0.1,0.487,0.0394,0.0721,0.0425,1.1,2.17,2.98,1.53,2.73
ATATGTAGGTTACATCCGGGTCATGCAGGCTATG,2.18,3.82,0.802,2.38,0.427,4.45,6.06,5.18,2.64,4.3
CAAACTAGGCCAAGAGGTCAAAGTCCGCTTCCCG,5.17,5.51,4.77,4.72,1.13,5.68,6.86,6.66,5.68,6.63
AGTCAAAGTTCACTAGGTAACGAAAGATTCAGCT,5.29,5.15,2.87,3.05,0.803,4.94,7.8,6.56,3.66,5.74
CGTCCAAGGTCATAGGAGGTCAGTCAAGACAGAT,7.64,7.59,5.22,6.59,0.88,5.87,5.47,5.75,2.45,4.47
TCTTGTAGATAAAAGGTTAAGAAAGCCGAAGCCT,1.26,1.93,-0.0435,1.85,0.124,3.26,3.62,5.64,4.77,5.98
ATACCAAGGTGATCGTGAGGTCGATGATACTAAC,1.46,0.961,0.482,0.993,-0.149,1.34,0.934,0.585,0.169,0.24
ACAGACAGGTGATGACGGTAACTCAGGCTATCAT,-0.347,-0.186,-0.31,-0.476,-0.424,-0.121,0.839,-0.227,-0.335,-0.0238
ACCCGGAGGACAAAGGTCAGAGCTACGCCAGTGA,4,4.23,1.65,3.55,0.448,5.01,6.33,6.32,3.97,5.95
TAGCCTAGGTCATTGGGCCAGCATAGTACGCATC,3.88,3.2,0.466,1.87,-0.0227,3.46,3.57,3.71,0.617,2.5
ACTATTAGTTGAGACGAGGGCAATCGATAGGTTG,0.46,0.333,-0.168,0.136,-0.0649,0.253,0.627,0.107,0.45,0.23
CGTCCAAGCTCAATGCTAGGTCAGTGAAAGCATT,-0.232,-0.0286,0.428,-0.0522,-0.887,0.167,-0.576,-0.605,-0.752,-0.627
GGAACGAGGACAAAGTTGATAGCATCTGTCGACG,-0.0589,-0.208,-0.722,-0.455,-0.842,2.4,4.11,5.44,3.91,5.14
CTCGAAAGGTCGGTTGTGGTGAGTATACGGATAA,2.01,1.54,0.263,1.67,0.416,2.29,0.242,0.949,-0.0875,0.394
ATCGAAAGGTCGACGTGAGTATAGAGAAAGGGAA,3.97,3.07,-0.0365,2.39,0.422,4.06,2.45,2.9,1.04,2.13
TCTGCTAGGTCAGTTGGTCAACTAACGAGCTGCC,0.974,0.627,-0.58,0.38,0.371,1.63,1.12,2.14,1.02,1.81
TCTTGTAGATCAAGCGGGTTAAGAAAGCCTGAGT,0.257,0.0631,-0.461,0.225,-0.187,0.817,-0.599,1.1,2.23,1.81
